Results: the supplement of paper PMC10849652
Targets with a hit are over-represented here; the source holds about 7,900 in all. About 0.6% of all pairs of compound and target were hits.

What follows are targets tested with CNC(=O)c1ccc(Nc2ncc(C(F)(F)F)c(NCc3nccnc3N(C)S(C)(=O)=O)n2)cc1 [defactinib] (assay: log2 fold change, soluble protein after heating vs DMSO (PISA); higher = thermal stabilisation; K562 cells, 10 uM, 30 min; active = over 0.2 and 3.5 SD of the protein, either way, in both replicates (recomputed)).
Outline: (§1)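 K562 cells at 2×10^6 cells/mL were treated for 30 min with 10 μM compound, and aliquots were heated for 3 min over 48°C-58°C before pooling. Extraction used PBS with 0.5% NP-40 at 4°C, and soluble protein was the supernatant after 21,000xg for 90 min, measured by TMTpro 16plex LC-MS/MS with channel sums equalised. Thermal stability values, relative to control samples and from duplicates, are log2 fold changes.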

UniProt O60749, sequence (O60749 whole entry, looked up): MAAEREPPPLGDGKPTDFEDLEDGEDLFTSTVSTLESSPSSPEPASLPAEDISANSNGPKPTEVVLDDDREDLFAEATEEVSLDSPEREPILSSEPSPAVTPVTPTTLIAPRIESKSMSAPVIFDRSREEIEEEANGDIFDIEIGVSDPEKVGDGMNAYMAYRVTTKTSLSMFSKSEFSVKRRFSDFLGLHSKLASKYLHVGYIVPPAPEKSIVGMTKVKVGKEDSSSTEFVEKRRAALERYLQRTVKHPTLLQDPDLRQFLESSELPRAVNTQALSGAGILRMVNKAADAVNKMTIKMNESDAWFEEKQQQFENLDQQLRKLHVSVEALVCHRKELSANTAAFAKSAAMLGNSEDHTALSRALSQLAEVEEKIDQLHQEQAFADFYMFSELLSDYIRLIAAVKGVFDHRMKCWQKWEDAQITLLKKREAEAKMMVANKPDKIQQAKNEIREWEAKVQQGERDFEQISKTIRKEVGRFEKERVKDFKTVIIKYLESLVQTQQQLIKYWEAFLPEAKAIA
UniProt Q9UHD2, sequence (Q9UHD2 whole entry, looked up): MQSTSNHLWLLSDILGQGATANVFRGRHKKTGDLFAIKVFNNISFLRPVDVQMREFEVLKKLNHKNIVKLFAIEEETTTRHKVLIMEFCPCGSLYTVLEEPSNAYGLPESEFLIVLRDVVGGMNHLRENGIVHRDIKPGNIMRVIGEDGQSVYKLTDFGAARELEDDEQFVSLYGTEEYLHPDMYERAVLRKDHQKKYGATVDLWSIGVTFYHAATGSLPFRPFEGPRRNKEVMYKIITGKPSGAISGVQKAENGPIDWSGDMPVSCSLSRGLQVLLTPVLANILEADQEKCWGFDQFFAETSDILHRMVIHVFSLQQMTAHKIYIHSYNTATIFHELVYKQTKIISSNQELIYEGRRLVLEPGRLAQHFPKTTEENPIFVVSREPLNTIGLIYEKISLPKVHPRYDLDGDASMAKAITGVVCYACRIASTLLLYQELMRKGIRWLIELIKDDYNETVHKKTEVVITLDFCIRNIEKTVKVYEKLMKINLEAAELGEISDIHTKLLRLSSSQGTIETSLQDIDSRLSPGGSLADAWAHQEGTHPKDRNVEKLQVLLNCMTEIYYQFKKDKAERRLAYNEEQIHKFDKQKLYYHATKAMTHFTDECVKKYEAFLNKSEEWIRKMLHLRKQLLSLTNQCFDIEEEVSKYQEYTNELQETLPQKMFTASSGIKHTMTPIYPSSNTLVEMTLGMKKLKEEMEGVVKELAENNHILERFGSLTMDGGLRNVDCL
UniProt P51532, sequence (P51532 whole entry, looked up): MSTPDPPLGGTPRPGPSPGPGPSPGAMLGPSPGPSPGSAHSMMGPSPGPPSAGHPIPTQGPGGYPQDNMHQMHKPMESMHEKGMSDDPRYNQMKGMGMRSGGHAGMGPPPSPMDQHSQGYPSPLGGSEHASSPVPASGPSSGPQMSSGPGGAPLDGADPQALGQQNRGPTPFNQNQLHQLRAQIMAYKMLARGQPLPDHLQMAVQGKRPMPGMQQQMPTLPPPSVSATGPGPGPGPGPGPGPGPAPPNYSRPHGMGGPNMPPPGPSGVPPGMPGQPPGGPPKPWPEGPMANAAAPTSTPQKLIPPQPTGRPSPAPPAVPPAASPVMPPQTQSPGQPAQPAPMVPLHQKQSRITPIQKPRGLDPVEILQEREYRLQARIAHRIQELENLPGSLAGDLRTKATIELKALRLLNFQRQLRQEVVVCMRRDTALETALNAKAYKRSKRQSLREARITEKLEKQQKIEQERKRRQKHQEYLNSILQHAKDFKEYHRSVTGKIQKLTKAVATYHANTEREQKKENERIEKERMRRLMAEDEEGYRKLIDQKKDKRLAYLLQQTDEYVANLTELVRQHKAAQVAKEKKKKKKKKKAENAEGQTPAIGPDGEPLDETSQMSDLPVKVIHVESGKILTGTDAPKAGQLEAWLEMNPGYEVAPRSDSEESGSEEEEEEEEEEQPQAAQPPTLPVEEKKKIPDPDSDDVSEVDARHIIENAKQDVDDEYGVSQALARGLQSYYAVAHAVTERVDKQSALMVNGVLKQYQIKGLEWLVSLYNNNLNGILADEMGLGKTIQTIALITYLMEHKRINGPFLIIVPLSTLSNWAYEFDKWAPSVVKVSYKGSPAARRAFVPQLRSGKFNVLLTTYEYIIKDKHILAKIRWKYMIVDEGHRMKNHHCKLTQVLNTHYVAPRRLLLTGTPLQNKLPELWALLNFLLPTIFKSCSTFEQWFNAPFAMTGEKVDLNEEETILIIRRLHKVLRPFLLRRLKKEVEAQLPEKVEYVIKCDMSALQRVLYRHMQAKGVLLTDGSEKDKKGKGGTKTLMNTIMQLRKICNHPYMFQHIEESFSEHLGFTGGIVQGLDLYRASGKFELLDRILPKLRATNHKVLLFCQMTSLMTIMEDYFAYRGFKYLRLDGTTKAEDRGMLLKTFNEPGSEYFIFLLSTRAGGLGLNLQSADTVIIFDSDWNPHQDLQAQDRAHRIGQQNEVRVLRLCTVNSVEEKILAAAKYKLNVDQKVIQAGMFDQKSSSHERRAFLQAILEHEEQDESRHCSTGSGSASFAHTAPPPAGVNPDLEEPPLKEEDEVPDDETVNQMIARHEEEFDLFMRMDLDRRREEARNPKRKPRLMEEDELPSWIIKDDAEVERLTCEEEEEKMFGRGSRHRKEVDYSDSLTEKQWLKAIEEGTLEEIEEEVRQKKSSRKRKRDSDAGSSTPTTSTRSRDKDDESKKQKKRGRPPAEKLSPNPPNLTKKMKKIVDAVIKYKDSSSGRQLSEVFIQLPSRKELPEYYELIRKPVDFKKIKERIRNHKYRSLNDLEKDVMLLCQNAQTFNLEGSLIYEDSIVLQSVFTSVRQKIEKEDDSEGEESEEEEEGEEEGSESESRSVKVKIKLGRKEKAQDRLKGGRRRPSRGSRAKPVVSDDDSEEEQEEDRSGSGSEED
UniProt P12931, sequence (P12931 whole entry, looked up): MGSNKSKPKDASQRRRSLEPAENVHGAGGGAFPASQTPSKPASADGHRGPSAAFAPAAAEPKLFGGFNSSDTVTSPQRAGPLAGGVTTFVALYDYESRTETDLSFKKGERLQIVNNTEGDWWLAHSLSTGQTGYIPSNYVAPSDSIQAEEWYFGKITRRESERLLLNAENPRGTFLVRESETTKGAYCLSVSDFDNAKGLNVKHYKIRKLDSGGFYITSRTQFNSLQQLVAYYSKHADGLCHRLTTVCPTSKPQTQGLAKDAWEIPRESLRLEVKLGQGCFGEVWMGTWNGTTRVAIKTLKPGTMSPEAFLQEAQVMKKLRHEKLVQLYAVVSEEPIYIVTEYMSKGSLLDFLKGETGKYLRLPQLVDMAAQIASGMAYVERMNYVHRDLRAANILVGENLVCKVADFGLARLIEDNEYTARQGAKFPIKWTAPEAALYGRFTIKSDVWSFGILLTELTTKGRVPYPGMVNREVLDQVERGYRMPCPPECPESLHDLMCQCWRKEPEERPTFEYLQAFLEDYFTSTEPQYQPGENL
UniProt Q02086, sequence (Q02086 whole entry, looked up): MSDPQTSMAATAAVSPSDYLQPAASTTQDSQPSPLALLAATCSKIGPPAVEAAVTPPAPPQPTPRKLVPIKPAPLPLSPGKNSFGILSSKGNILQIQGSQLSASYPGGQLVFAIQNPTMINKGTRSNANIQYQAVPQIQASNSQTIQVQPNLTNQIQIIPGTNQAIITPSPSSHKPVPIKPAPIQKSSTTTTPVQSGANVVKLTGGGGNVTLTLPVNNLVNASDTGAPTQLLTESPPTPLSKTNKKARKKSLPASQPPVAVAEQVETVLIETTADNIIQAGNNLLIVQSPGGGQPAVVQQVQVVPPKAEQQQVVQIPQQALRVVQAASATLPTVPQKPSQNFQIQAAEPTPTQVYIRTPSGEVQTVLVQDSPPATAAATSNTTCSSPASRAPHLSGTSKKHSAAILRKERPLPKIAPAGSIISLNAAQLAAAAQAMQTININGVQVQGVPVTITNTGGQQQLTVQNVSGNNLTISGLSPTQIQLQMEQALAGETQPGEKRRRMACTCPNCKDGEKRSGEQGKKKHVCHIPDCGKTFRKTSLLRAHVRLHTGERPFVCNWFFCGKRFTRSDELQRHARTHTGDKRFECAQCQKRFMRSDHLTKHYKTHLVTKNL
UniProt Q13242, sequence (Q13242 whole entry, looked up): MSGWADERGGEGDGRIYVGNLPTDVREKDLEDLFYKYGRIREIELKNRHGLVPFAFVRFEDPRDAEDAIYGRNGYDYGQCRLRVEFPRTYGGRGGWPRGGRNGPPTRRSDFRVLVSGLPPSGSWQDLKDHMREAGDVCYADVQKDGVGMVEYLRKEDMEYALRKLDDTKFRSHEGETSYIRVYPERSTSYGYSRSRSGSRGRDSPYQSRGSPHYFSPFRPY
UniProt Q92581, sequence (Q92581 whole entry, looked up): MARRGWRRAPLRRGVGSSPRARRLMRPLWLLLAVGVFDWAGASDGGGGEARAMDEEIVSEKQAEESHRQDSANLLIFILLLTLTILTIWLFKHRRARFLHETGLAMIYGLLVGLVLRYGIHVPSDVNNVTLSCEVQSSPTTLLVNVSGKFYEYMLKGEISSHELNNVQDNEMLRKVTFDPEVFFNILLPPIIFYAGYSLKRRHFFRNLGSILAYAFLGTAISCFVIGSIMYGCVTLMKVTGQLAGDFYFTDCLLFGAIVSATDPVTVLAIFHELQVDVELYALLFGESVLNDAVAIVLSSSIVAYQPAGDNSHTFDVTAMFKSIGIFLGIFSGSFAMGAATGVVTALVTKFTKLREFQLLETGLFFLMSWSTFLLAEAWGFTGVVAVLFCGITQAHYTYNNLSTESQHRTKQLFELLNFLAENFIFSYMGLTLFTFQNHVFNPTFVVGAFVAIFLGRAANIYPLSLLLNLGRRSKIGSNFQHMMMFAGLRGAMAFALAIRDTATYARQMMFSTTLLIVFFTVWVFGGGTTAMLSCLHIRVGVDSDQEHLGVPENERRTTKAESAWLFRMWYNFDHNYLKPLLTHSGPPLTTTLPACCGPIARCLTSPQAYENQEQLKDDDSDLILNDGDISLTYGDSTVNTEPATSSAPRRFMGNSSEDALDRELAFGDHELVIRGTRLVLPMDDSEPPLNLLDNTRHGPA

Row | Target | log2 fold change
1 | TC2N (UniProt Q8N9U0) | -0.341 (inactive)
2 | SYK (UniProt P43405) | 0.249 (inactive)
3 | SUPT5H isoform 2 (UniProt O00267) | -0.005 (inactive)

The targets below were run with CNCc1ccc(-c2[nH]c3cc(F)cc4c3c2CCNC4=O)cc1 [rucaparib] in the same assay as above.
Outline: as §1

Row | Target | log2 fold change
4 | SNX2 isoform 2 (UniProt O60749) | 0.024 (inactive)
5 | SSBP4 (UniProt Q9BWG4) | 0.022 (inactive)
6 | TBK1 (UniProt Q9UHD2) | 0.106 (inactive)
7 | TBP (UniProt P20226) | 0.088 (inactive)
8 | SLC46A1 (UniProt Q96NT5) | -0.081 (inactive)
9 | SP2 (UniProt Q02086) | 0.324 (inactive)
10 | TCOF1 isoform 6 (UniProt Q13428) | -0.022 (inactive)
11 | TCOF1 isoform 3 (UniProt Q13428) | -0.065 (inactive)
12 | SPIRE1 (UniProt Q08AE8) | 0.035 (inactive)
13 | SLC9A6 isoform 3 (UniProt Q92581) | 0.165 (inactive)
14 | TBC1D2 (UniProt Q9BYX2) | 0.264 (inactive)
15 | SPAG9 isoform 4 (UniProt O60271) | 0.113 (inactive)
16 | SRC isoform 2 (UniProt P12931) | -0.343 (inactive)
17 | SMARCA4 (UniProt P51532) | 0.099 (inactive)
18 | TBC1D20 isoform 3 (UniProt Q96BZ9) | 0.05 (inactive)
19 | SLC35B4 (UniProt Q969S0) | 0.036 (inactive)
20 | SREBF1 isoform 4 (UniProt P36956) | -0.164 (inactive)
21 | TAOK2 (UniProt Q9UL54) | -0.012 (inactive)
22 | SLC38A7 (UniProt Q9NVC3) | 0.004 (inactive)
23 | SRXN1 (UniProt Q9BYN0) | 0.111 (inactive)
24 | SRSF9 (UniProt Q13242) | 0.376 (inactive)
25 | SNRK (UniProt Q9NRH2) | -0.099 (inactive)
26 | SYK (UniProt P43405) | 0.258 (inactive)

The targets below were run with CNc1nc(-c2ccc3c(N)n[nH]c3c2)cc(N2C[C@@H](C(=O)NC3CCCCC3)CC[C@H]2C)n1 in the same assay as above.
Outline: as §1

Row | Target | log2 fold change
27 | SNX2 isoform 2 (UniProt O60749) | 0.176 (inactive)
28 | SSBP4 (UniProt Q9BWG4) | 0.031 (inactive)
29 | TK1 (UniProt K7ERV3) | -0.058 (inactive)
30 | TBK1 (UniProt Q9UHD2) | -0.013 (inactive)
31 | SLC8B1 (UniProt Q6J4K2) | -0.176 (inactive)
32 | TBP (UniProt P20226) | -0.158 (inactive)
33 | SP2 (UniProt Q02086) | -0.132 (inactive)
34 | SLC9A6 isoform 3 (UniProt Q92581) | -0.107 (inactive)
35 | TEX30 (UniProt Q5JUR7) | -0.026 (inactive)
36 | SMPD4 isoform 2 (UniProt Q9NXE4) | 0.02 (inactive)
37 | SRC isoform 2 (UniProt P12931) | 0.007 (inactive)
38 | SMARCA4 (UniProt P51532) | -0.091 (inactive)
39 | TM7SF2 (UniProt O76062) | 0.018 (inactive)
40 | SREBF1 isoform 4 (UniProt P36956) | 0.045 (inactive)
41 | SRSF9 (UniProt Q13242) | 0.097 (inactive)
42 | SSB (UniProt E7ERC4) | 0.018 (inactive)
43 | THAP9 (UniProt Q9H5L6) | 0.186 (inactive)
44 | TC2N (UniProt Q8N9U0) | -0.064 (inactive)
45 | SNRK (UniProt Q9NRH2) | 0.011 (inactive)
46 | SYK (UniProt P43405) | 0.03 (inactive)

Each target was assayed with COC(=O)N[C@@H](C)CNc1nccc(-c2cn(C(C)C)nc2-c2cc(Cl)cc(NS(C)(=O)=O)c2F)n1 [encorafenib] in the same assay as above.
Outline: as §1

Row | Target | log2 fold change
47 | SNX2 isoform 2 (UniProt O60749) | -0.141 (inactive)
48 | SSBP4 (UniProt Q9BWG4) | -0.18 (inactive)
49 | TBK1 (UniProt Q9UHD2) | 0.049 (inactive)
50 | TBP (UniProt P20226) | 0.019 (inactive)
51 | SLC46A1 (UniProt Q96NT5) | -0.051 (inactive)
52 | SP2 (UniProt Q02086) | -0.025 (inactive)
53 | TCOF1 isoform 6 (UniProt Q13428) | 0.162 (inactive)
54 | TCOF1 isoform 3 (UniProt Q13428) | -0.084 (inactive)
55 | SPIRE1 (UniProt Q08AE8) | -0.105 (inactive)
56 | SLC9A6 isoform 3 (UniProt Q92581) | -0.162 (inactive)
57 | TBC1D2 (UniProt Q9BYX2) | 0.122 (inactive)
58 | SPAG9 isoform 4 (UniProt O60271) | 0.022 (inactive)
59 | SRC isoform 2 (UniProt P12931) | 0.082 (inactive)
60 | SMARCA4 (UniProt P51532) | 0.049 (inactive)
61 | TBC1D20 isoform 3 (UniProt Q96BZ9) | 0.074 (inactive)
62 | SLC35B4 (UniProt Q969S0) | -0.015 (inactive)
63 | SREBF1 isoform 4 (UniProt P36956) | 0.044 (inactive)
64 | TAOK2 (UniProt Q9UL54) | -0.028 (inactive)
65 | SLC38A7 (UniProt Q9NVC3) | 0.016 (inactive)
66 | SRXN1 (UniProt Q9BYN0) | -0.008 (inactive)
67 | SRSF9 (UniProt Q13242) | 0.149 (inactive)
68 | SNRK (UniProt Q9NRH2) | 0.002 (inactive)
69 | SYK (UniProt P43405) | 0.112 (inactive)
